# Assay outcomes from PubChem BioAssay.
# Only some compounds are listed: those with a hit (about 2.9% of all), similar ones and a draw of the others.
# PLC-gamma1 inh: PLC-gamma1 enzyme inhibitors, primary screen, biochemical, fluorescence, purified enzyme | 1-phosphatidylinositol 4,5-bisphosphate phosphodiesterase gamma-1 (Homo sapiens), P19174 | fluorogenic substrate | inhibition, % at 12.2 µM | 0.84% of 370,000 active | AID 720700, 2013; in the data active means inhibition above about 9.5%
# PLC-beta3 inh: human PLC-beta3 inhibitors, primary screen, biochemical, fluorescence | 1-phosphatidylinositol 4,5-bisphosphate phosphodiesterase beta-3 (Homo sapiens), Q01970 | Purified PLC-beta3, fluorogenic substrate | inhibition, % at 12.2 µM | 0.18% of 370,000 active | AID 720704, 2013; in the data active means inhibition above about 11%;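 further: 0% = median of compound wells on plate and 100% = full blocker control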
# ADAM10 inh: human ADAM10 inhibitors, primary screen, biochemical, QFRET, HTS; Disintegrin and metalloproteinase domain-containing protein 10 (Homo sapiens), O14672; recombinant ADAM10, EDANS/DABCYL FRET peptide cleavage, 3 h; inhibition, % at 7 µM; 0.62% of 370,000 active; AID 720582, 2013;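 active means inhibition above a per-campaign cutoff equal to the mean of compounds falling between control-based bounds plus 3 SD, cut at about 20% in these data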;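 further: 0% = DMSO wells while the 100% control is not disclosed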
# ADAM17 inh: ADAM17 inhibitors, primary screen, biochemical, QFRET | 0.83% of 370,000 active | inhibition, % at 6.95 µM | AID 720648, 2013 | Disintegrin and metalloproteinase domain-containing protein 17 (Homo sapiens), P78536 | recombinant ADAM17, EDANS/DABCYL FRET peptide cleavage;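 active means inhibition above the mean of compounds lying between control limits plus 3 SD, set per campaign, cut at about 8.5% in these data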;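 further: 0% = DMSO-only wells as the low control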
# proKLK7 act: proKLK7 zymogen activators, primary screen, biochemical, fluorescence intensity. Kallikrein-7 (Homo sapiens), P49862. purified proKLK7, EDANS-DABCYL substrate fluorescence; 100% is mature enzyme control, 0% vehicle. activation, % at 7 µM. 0.9% of 370,000 active;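 active means activation above the mean of all tested compounds plus 3 SD, computed per campaign excluding outliers beyond control limits, cut at about 13% in these data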
# proKLK7 act conf: proKLK7 zymogen activators, confirmation, biochemical, fluorescence intensity, triplicate | activation, % at 7 µM | shares compounds with proKLK7 act | 68% of 3,200 active | purified proKLK7, EDANS-DABCYL substrate fluorescence; scaled: vehicle 0, mature enzyme 100;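 active means activation, as change over the incubation, above the mean of all tested compounds plus 3 SD, cut at about 13% in these data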
# EDANS interfere: EDANS-DABCYL substrate optical interference, artefact control for kallikrein-7 zymogen activator project, biochemical, fluorescence intensity, high throughput | shares compounds with proKLK7 act | no enzyme, 4 h; solvent 0%, active enzyme control 100% | activation, % at 7 µM | 80% of 3,200 active | AID 686952, 2013;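 active means activation above the all-compound mean plus 3 SD, ignoring values outside control-based bounds, cut at about 4.8% in these data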;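 further: value is the 4 h activation minus the activation read at time zero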
# The depositor's hits bear a star; i = inactive; x = not tested or not shown.
SMILES,PLC-gamma1 inh,PLC-beta3 inh,ADAM10 inh,ADAM17 inh,proKLK7 act,proKLK7 act conf,EDANS interfere
N#Cc1ccc(CC(=O)c2ccccc2)[nH]c1=O,-143,-166,-336,-86,16*,100*,98*
CC1Nc2nc(N(C)C)[nH]c(=O)c2NC1C (stereo not drawn),-350,-398,-471,-136,19*,12,18*
CC[C@]12c3[nH]c4cc(-c5ccco5)ccc4c3CCN1C(=O)[C@@H](CC(=O)NCCN1CCOCC1)C[C@@H]2C(=O)N1CCN(C(=O)C2CC2)CC1,i,i,i,-201,110*,76*,83*
CC1(C(=O)Nc2ccc3c(c2)OCCO3)CCN1C(=O)C1(c2ccc(Cl)cc2)CCC1 (stereo not drawn),-1,0,-2,3,0,x,x
CCOC(=O)C1=C(CSc2nc(-c3ccccc3)ccc2C#N)OC(N)=C(C#N)C1c1cccnc1 (stereo not drawn),i,i,i,-186,382*,384*,347*
O=C(c1cc(F)cc(F)c1)N1CCCC(c2nc(-c3cccs3)no2)C1 (stereo not drawn),1,-1,-2,-1,-1,x,x
COCC(=O)N(C)c1nnc(-c2ccccn2)s1,-8,-7,-231,-64,63*,82*,77*
COC(=O)C[C@H]1CC[C@H]2[C@@H](COc3ccc(NC(=O)Nc4ccccc4)cc3C(=O)N2C)O1,2,1,-5,-2,0,x,x
CC(OC(=O)[C@@H](NS(=O)(=O)c1ccccc1)C(C)C)C(=O)c1c(N)n(C)c(=O)n(C)c1=O (stereo partly drawn),0,2,-3,1,1,x,x
COc1ccc(OCCNc2cc(N3CCCCC3)ccc2[N+](=O)[O-])cc1,1,3,1,-1,0,x,x
Cc1nc(NC(=O)c2ccccc2)sc1-c1cc(C(=O)NCCO)nn1Cc1ccccc1,-7,-8,-6,-7,0,x,x
COc1ccc(CN(C(=O)c2oc3ccccc3c2C)C2CCS(=O)(=O)C2)cc1OC (stereo not drawn),4,-3,-8,-4,0,x,x
Cc1ccc(NC(=O)c2ccccc2)cc1C,1,0,-6,-4,0,x,x
O=C(NC1CCCCN(Cc2cccc(Cl)c2)C1=O)c1cccc(F)c1 (stereo not drawn),1,-5,-8,-1,0,x,x
CCCc1cc(=O)oc2c3c(cc(OCC(=O)NCc4ccncc4)c12)OC(C)(C)CC3,i,i,i,i,-7,x,x
Clc1ccc2nc3ccccn3c2c1,i,i,i,i,22*,41*,44*
O=C1/C(=C/c2ccc(O)c(O)c2)Oc2cc(O)ccc21,-192,-245,-18,-2,45*,109*,118*
O=c1nc(-c2ccccc2)c2cc(Cl)ccc2[nH]1,-152,-217,-163,-54,14*,29*,28*
COc1ccc(C(CNC(=O)C(C)Oc2ccc(Br)cc2)N2CCCC2)cc1 (stereo not drawn),-6,-10,-29,-13,-2,x,x
S=C(Nc1ccccc1Br)OCCN1CCCC12CCC(c1ccccc1)CC2 (stereo not drawn),-2,-3,1,-3,x,x,x
Cc1cc(C)c(C#N)c(SCC(=O)C2CC2)n1,-322,-347,-161,-73,89*,121*,135*
O=C(NC1CC1)c1cccc(-c2cncc3nccn23)c1,-204,-262,i,-381,16*,7,11*
COC(CNC(=O)C(=O)Nc1cc2c3c(c1)CC(=O)N3CCC2)OC,0,-5,0,-4,0,x,x
O=C1NC(c2ccco2)Nc2ccccc21 (stereo not drawn),-323,-435,i,-306,16*,17*,18*
O=C1c2ccccc2C(c2nnnn2Cc2ccccc2)N1CCCN1CCOCC1 (stereo not drawn),0,4,-6,2,0,x,x
SMILES,PLC-gamma1 inh,PLC-beta3 inh,ADAM10 inh,ADAM17 inh,proKLK7 act,proKLK7 act conf,EDANS interfere
Nc1ccc2c(c1)[nH]c(=O)c1cc(N)ccc12,i,i,i,-238,99*,61*,71*
O=C(COc1ccc(/C=N/NC(=O)c2ccncc2)cc1)Nc1ccccc1,-3,-14,-1,0,27*,-22,-15
NC(=O)c1cc2ccc(O)cc2oc1=Nc1ccccc1,i,i,i,i,40*,10,7.9*
CCNc1nc2nc3ccc(C)cn3c(=O)c2cc1C(=O)NCC1CCCO1 (stereo not drawn),i,i,i,i,75*,69*,69*
Cc1ccc(S(=O)(=O)NN2C(=O)c3ccccc3NC2c2cccc(O)c2)cc1 (stereo not drawn),-55,-61,-72,-27,5,x,x
CCOc1c2ccc(C(=O)NCc3ccco3)cc2nn1CCOC,-325,-439,i,-156,18*,24*,29*
CCc1ccc([C@H]2[C@@H]3C(=O)C[C@@H]4C(=O)N(CC)C(=O)[C@@H]4[C@@H]3CN2S(=O)(=O)c2ccc(C)cc2)cc1,0,0,4,0,0,x,x
Cc1cc(C)c(S(=O)(=O)N2CCCc3ccccc32)c(C)c1,0,-4,14,2,0,x,x
Cc1cc(C)nc(NC(=O)c2ccc([N+](=O)[O-])o2)n1,0,1,-10,-6,133*,151*,146*
Cc1cc(=O)oc2cc(OCCCN3C(=O)c4ccccc4C3=O)ccc12,-1,3,-1,-2,0,x,x
Cc1cc(C)cc(NC(=O)N2CCN(Cc3nc4ccccc4c(=O)[nH]3)CC2)c1,0,-2,2,-3,1,x,x
CCNC(=O)N(C)[C@H]1C[C@H]2c3[nH]c4ccccc4c3CCN2C[C@H]1[C@H](C)O,-307,-394,-173,-44,17*,0,2
CS(=O)(=O)NN1C(=O)c2ccccc2NC1c1cccs1 (stereo not drawn),-421,-458,i,-199,63*,0,11*
O=C(Oc1cccc2ccccc12)c1ccccc1,1,1,-15,-4,-1,x,x
COC(=O)[C@]12C[C@H](CC(=O)N3CCC(c4ccccc4)CC3)C(=O)N(Cc3ccccc3)C1=C[C@H](C(C)(C)C)O[C@@H]2C,0,1,3,-1,0,x,x
CCCNC(=O)c1cc(C2CCCN(S(=O)(=O)c3cccc4cccnc34)C2)on1 (stereo not drawn),2,3,-3,-1,0,x,x
Cc1cccc(Nc2nc(N)c([N+](=O)[O-])c(N3CC(C)OC(C)C3)n2)c1 (stereo not drawn),6,-6,-1,-1,0,x,x
CCOC(=O)CC(=O)CSc1nc(C)cc(C)c1C#N,-38,-41,-71,-22,41*,61*,74*
